These results are taken from PubChem BioAssay (NCATS).

Results filed as inconclusive are left out. A number with no mark means an inactive call. Active and inactive are the calls of the source. Calls follow the shape of the dose curve; as a rule, active = well fitted cell-killing curve with a large enough effect; inconclusive = small, poorly fitted or top-dose-only effect, or effect the other way; inactive = no such curve, though single readings can be large or run the other way.
Potency is read from the fitted curve at half-maximal effect.

One assay can be described thus: Quantitative High-Throughput drug screen in 47 multiple myeloma cell lines against the NCATS MIPE library collection: KMS12PE_JCRB cell viability assay (AID 1918972). Also: nearly all actives have a fitted effect of over 30% in size. To be noted: KMS12PE myeloma viability, CellTiter-Glo ATP, 48 h; series mostly up to 45.8 µM; viability: at the top concentration. A digest of the protocol:
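CellTiter-Glo luminescence (ATP) after 48 h compound exposure, 37C/5% CO2; 500 cells/well; MIPE 4.0 approved/investigational drugs pinned in; DMSO = 100%, media only = 0% viability.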
On the technique in general: Cellular ATP, detected with luciferase, serves as a proxy for viable cell number.
For `Cc1ccc(C(N)=O)cc1Nc1nccc(-c2cn(C(C)C)c3cnccc23)n1`, the Potency is 5.9 µM (active).
`c1ccc2c(CCNc3ccc(Nc4ccncc4)cc3)c[nH]c2c1`: the Potency was 5.26 µM (active).
As to `C#Cc1cccc(Nc2ncnc3cc(OC)c(OCCCCCCC(=O)NO)cc23)c1`, the Potency is 0.148 µM (active).
Turning to `COc1cccc(Nc2c(C(N)=O)cnc3c(C)cc(S(=O)(=O)c4cccc(C(=O)N(C)C)c4)cc23)c1`, the Potency was 12.9 µM (active).
As for `COC(=O)C[C@](O)(CCCC(C)(C)O)C(=O)O[C@@H]1C(OC)=C[C@]23CCCN2CCc2cc4c(cc2[C@H]13)OCO4`, the viability (commonly a read-out of living cells in per cent, often relative to untreated cells) was 139%.
Regarding `CCN(CC)CCCCNc1ncc2cc(-c3cc(OC)cc(OC)c3)c(NC(=O)NC(C)(C)C)nc2n1`, the Potency is 16.6 µM (active).
`Cc1ccc(NC(=O)C2(c3ccc4c(c3)OC(F)(F)O4)CC2)nc1-c1cccc(C(=O)O)c1`: the Potency was 0.0418 µM (active).
With `Fc1cc(-c2cccc3ncc(-c4cnn(C5CCNCC5)c4)nc23)cc(F)c1CN1CCOCC1`, the Potency is 6.62 µM (active).
Take `O=C(CCCCCCNC(=O)c1cnc(N(c2ccccc2)c2ccccc2)nc1)NO`: the Potency was 5.9 µM (active).
For `O=C(CCCCCCC(=O)Nc1ccc([C@H]2O[C@@H](CSc3nc(-c4ccccc4)c(-c4ccccc4)o3)C[C@@H](c3ccc(CO)cc3)O2)cc1)NO`, the “viability” value was 128%.
For the compound `COc1ccc(OC)c(-c2nnc3ccc(-c4ccc(OC)c(O[C@@H]5CCOC5)c4)nn23)c1`, the Potency is 7.43 µM (active).
Turning to `COc1cc(C(C)C)c2c(c1)S(=O)(=O)N(COc1cc(=O)n3cccc(OCCN4CCCCC4)c3n1)C2=O`, the Potency is 23.5 µM (active).
As to `C[C@@H](Oc1cc(-c2cnn(C3CCNCC3)c2)cnc1N)c1c(Cl)ccc(F)c1Cl`, the Potency was 6.62 µM (active).
Turning to `OCc1ccc(-c2ccc(-c3ccc(CO)s3)o2)s1`, the Potency was 0.235 µM (active).
Take `O=C(c1ccc(Nc2nccc(-c3cc4ccccc4s3)n2)cc1)N1CCC(N2CCCC2)CC1`: the Potency is 1.87 µM (active).
Regarding `COc1cc2c(cc1-c1c(C)noc1C)ncc1[nH]c(=O)n([C@H](C)c3ccccn3)c12`, the Potency was 0.833 µM (active).
On the same count and under the same terms, next, `OCCCNc1cc(-c2ccnc(Nc3cccc(Cl)c3)n2)ccn1`: 0.0935 µM (active).
Take `C[C@H]1C[C@@H]2[C@@H]([C@@H](O)C[C@@]3(C)[C@H]2CC[C@]3(O)C(=O)CO)[C@@]2(C)C=CC(=O)C=C12`: the “viability” value was 80.8%.
`NC(=O)Nc1cc(-c2cccc(F)c2)sc1C(=O)N[C@H]1CCCNC1`: the Potency is 0.469 µM (active).
In the case of `Nc1nccc(Oc2ccc(NC(=O)c3c[nH]cc(-c4ccc(F)cc4)c3=O)cc2F)c1Cl`, the “viability” value was 142%.
Take `COc1cc2c(Oc3ccc(NC(=O)C4(C(=O)Nc5ccc(F)cc5)CC4)cc3F)ccnc2cc1OCCCN1CCOCC1`: the Potency was 3.72 µM (active).
Consider `O=C(Cc1ccc(-c2ccc(OCCN3CCOCC3)cc2)cn1)NCc1ccccc1`, for which the Potency is 0.0148 µM (active).

A further assay in a line: Quantitative High-Throughput drug screen in 47 multiple myeloma cell lines against the NCATS MIPE library collection: KMS20_JCRB cell viability assay (AID 1918973). Also: nearly all actives have a fitted effect of over 45% in size. To be noted: CellTiter-Glo ATP, 48 h; series mostly up to 45.8 µM; viability (% of DMSO): at the top concentration. Summed up: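 Relative luminescence from CellTiter-Glo served as the viability signal, referenced to DMSO-treated (100%) and cell-free medium (0%) controls. Treatment lasted 48 hours at 37C with 500 cells per well.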
For the compound `Cc1ccc(C(N)=O)cc1Nc1nccc(-c2cn(C(C)C)c3cnccc23)n1`, the Potency is 4.18 µM (active).
As to `N#CCNC(=O)c1ccc(-c2ccnc(Nc3ccc(N4CCOCC4)cc3)n2)cc1`, the Potency is 13.2 µM (active).
On to `c1ccc2c(CCNc3ccc(Nc4ccncc4)cc3)c[nH]c2c1`, for which the Potency is 10.5 µM (active).
The same measure, in the same setting: next, `C#Cc1cccc(Nc2ncnc3cc(OC)c(OCCCCCCC(=O)NO)cc23)c1`: 0.0833 µM (active).
Regarding `CN(c1ncccc1CNc1nc(Nc2ccc3c(c2)CC(=O)N3)ncc1C(F)(F)F)S(C)(=O)=O`, the Potency is 3.32 µM (active).
Regarding `CCN(CC)CCCCNc1ncc2cc(-c3cc(OC)cc(OC)c3)c(NC(=O)NC(C)(C)C)nc2n1`, the Potency is 7.43 µM (active).
With `Cc1ccc(NC(=O)C2(c3ccc4c(c3)OC(F)(F)O4)CC2)nc1-c1cccc(C(=O)O)c1`, the Potency was 0.0833 µM (active).
For the compound `CCCCN1CCC(CNC(=O)c2c3n(c4ccccc24)CCCO3)CC1`, the Potency is 13.2 µM (active).
In the case of `Fc1cc(-c2cccc3ncc(-c4cnn(C5CCNCC5)c4)nc23)cc(F)c1CN1CCOCC1`, the Potency is 5.26 µM (active).
With `O=C(CCCCCCNC(=O)c1cnc(N(c2ccccc2)c2ccccc2)nc1)NO`, the Potency is 8.33 µM (active).
`O=C(CCCCCCC(=O)Nc1ccc([C@H]2O[C@@H](CSc3nc(-c4ccccc4)c(-c4ccccc4)o3)C[C@@H](c3ccc(CO)cc3)O2)cc1)NO`: the Potency was 6.62 µM (active).
In the case of `COc1ccc(OC)c(-c2nnc3ccc(-c4ccc(OC)c(O[C@@H]5CCOC5)c4)nn23)c1`, the Potency is 5.26 µM (active).
The same measure, in the same setting: to `COc1cc(C(C)C)c2c(c1)S(=O)(=O)N(COc1cc(=O)n3cccc(OCCN4CCCCC4)c3n1)C2=O` belongs 18.7 µM (active); to `CCN1CCN(CC(=O)Nc2ccc(-c3cccc4c(=O)cc(N5CCOCC5)oc34)c3sc4ccccc4c23)CC1`, 1.18 µM (active); to `OCc1ccc(-c2ccc(-c3ccc(CO)s3)o2)s1`, 1.87 µM (active).
As for `O=C(c1ccc(Nc2nccc(-c3cc4ccccc4s3)n2)cc1)N1CCC(N2CCCC2)CC1`, the Potency was 1.32 µM (active).
Regarding `O=C(Nc1cn[nH]c1-c1nc2ccc(CN3CCOCC3)cc2[nH]1)NC1CC1`, the Potency was 2.96 µM (active).
With `CC(C)c1ccc(Cn2ccc3c4c(N)nc(NC5CC5)nc4ccc32)cc1`, the Potency is 3.72 µM (active).
`COc1cc2c(cc1-c1c(C)noc1C)ncc1[nH]c(=O)n([C@H](C)c3ccccn3)c12`: the Potency was 8.33 µM (active).
For `OCCCNc1cc(-c2ccnc(Nc3cccc(Cl)c3)n2)ccn1`, the Potency was 0.0418 µM (active).
As to `CC(C)(C)OC(=O)Nc1ccc(-c2cc(C(=O)NCCCCCCC(=O)NO)no2)cc1`, the Potency was 2.64 µM (active).
Take `NC(=O)Nc1cc(-c2cccc(F)c2)sc1C(=O)N[C@H]1CCCNC1`: the Potency was 0.662 µM (active).
Regarding `COc1cc2c(Oc3ccc(NC(=O)C4(C(=O)Nc5ccc(F)cc5)CC4)cc3F)ccnc2cc1OCCCN1CCOCC1`, the Potency was 1.87 µM (active).
`COC(=O)C1=C(C)NC(C)=C(C(=O)OCCN2CCN(C(c3ccccc3)c3ccccc3)CC2)C1c1cccc([N+](=O)[O-])c1` (stereo unspecified): the “viability (% of DMSO)” value is 144%.
